Bioassay records as filed in PubChem.
aDG glyco up: activators of alpha-DG glycosylation, primary screen, uHTS, Pro5-aDG cells, AlphaScreen; 360,000 compounds, 0.22% hits; activation, % at 10 µM; alpha-DG glycosylation AlphaScreen (IIH6); 0% Pro5, 100% B10-LARGE cell signal;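 active = activation of at least 8% versus controls, or a plate z-score of at least 8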;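 also: Pro5 are CHO cells carrying HIG-tagged alpha-DG that lacks glycosylation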
ADAM17 inh: ADAM17 inhibitors, primary screen, biochemical, QFRET; inhibition, % at 6.95 µM; Disintegrin and metalloproteinase domain-containing protein 17 (Homo sapiens), P78536; 370,000 compounds, 0.83% hits; recombinant ADAM17, EDANS/DABCYL FRET peptide cleavage;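 active = inhibition above the mean of compounds lying between control limits plus 3 SD, set per campaign, cut at about 8.5% in these data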;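 also: 0% = DMSO-only wells as the low control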
Target sequence (P78536 215-824 limits assumed): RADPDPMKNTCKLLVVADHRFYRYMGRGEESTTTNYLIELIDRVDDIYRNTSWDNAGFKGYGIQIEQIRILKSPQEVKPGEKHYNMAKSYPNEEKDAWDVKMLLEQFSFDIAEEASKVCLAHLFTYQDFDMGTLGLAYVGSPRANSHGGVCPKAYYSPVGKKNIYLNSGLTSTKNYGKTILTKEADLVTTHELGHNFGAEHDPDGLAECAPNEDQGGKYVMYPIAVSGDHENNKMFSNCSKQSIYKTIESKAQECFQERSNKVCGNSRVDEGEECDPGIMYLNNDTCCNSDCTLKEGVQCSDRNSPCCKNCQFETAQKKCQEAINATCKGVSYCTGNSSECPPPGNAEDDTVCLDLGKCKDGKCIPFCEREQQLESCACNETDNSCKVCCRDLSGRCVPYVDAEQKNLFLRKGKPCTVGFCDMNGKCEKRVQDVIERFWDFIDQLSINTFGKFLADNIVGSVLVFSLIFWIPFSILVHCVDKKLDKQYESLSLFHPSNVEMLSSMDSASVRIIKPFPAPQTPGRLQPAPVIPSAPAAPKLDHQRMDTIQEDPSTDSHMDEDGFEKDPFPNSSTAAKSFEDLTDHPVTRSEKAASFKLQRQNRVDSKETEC
NR3A LBD binder: binders of NR3A ligand-binding domain, primary screen, biophysical, differential scanning fluorimetry, uHTS; Glutamate receptor ionotropic, NMDA 3A (GRIN3A) ligand-binding domain; NR3A LBD differential scanning fluorimetry, Tm shift; 0% = protein alone, 100% = glycine-bound protein; Tm shift relative to glycine control, % at 25 µM; 340,000 compounds, 2.5% hits;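 active = melting temperature shift of at least 10% of the positive control shift, at one fixed dose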
FAS-TE inh: FAS thioesterase domain inhibitors, primary screen, biochemical, fluorescence intensity, uHTS; Fatty acid synthase (Homo sapiens), P49327; recombinant FAS-TE, OMFH fluorogenic substrate, fluorescence endpoint; inhibition, % at 15 µM; 360,000 compounds, 0.67% hits;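 active = compounds whose normalised, plate-corrected inhibition of enzyme fluorescence in the single-dose primary screen is 50% or more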;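 also: 0% = DMSO with enzyme and 100% = substrate without enzyme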
ADAM10 inh: human ADAM10 inhibitors, primary screen, biochemical, QFRET, HTS; Disintegrin and metalloproteinase domain-containing protein 10 (Homo sapiens), O14672; recombinant ADAM10, EDANS/DABCYL FRET peptide cleavage, 3 h; inhibition, % at 7 µM; 370,000 compounds, 0.62% hits;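 active = inhibition above a per-campaign cutoff equal to the mean of compounds falling between control-based bounds plus 3 SD, cut at about 20% in these data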;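 also: 0% = DMSO wells while the 100% control is not disclosed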
ADAM10 confirm: human ADAM10 inhibitors, confirmation, biochemical, QFRET, triplicate | ADAM10 QFRET peptide cleavage, EDANS fluorescence | shares compounds with ADAM10 inh | AID 743208, 2013 | inhibition, % at 6.95 µM | 2,100 compounds, 1% hits;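 active = inhibition above about 20% chosen separately for each screening run, limit read from the data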;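 also: 0% = DMSO wells and 100% = marimastat wells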
ADAM17 ctr: ADAM17 inhibitors, counter-screen for ADAM10 exosite inhibitor project, biochemical, QFRET, high throughput; shares compounds with ADAM10 inh; ADAM17 QFRET peptide cleavage, EDANS fluorescence; inhibition, % at 6.95 µM; 2,100 compounds, 0.5% hits; AID 743214, 2013;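 active = mean triplicate inhibition above the solvent-only control wells' mean plus 3 SD, cut at about 12% in these data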;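 also: 0% = DMSO wells and 100% = marimastat wells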
Numbers without * were called inactive; x = no result shown. In the library only some 4% were active in any assay of this set; here they are far more common.

SMILES	aDG glyco up	ADAM17 inh	NR3A LBD binder	FAS-TE inh	ADAM10 inh	ADAM10 confirm	ADAM17 ctr
O=C(c1ccco1)N1CCN(S(=O)(=O)c2cccc([N+](=O)[O-])c2)CC1	0	-5	1	-4	-10	x	x
CC(C)CC1C(=O)N(Cc2cn(CC3CCCCC3)nn2)CCS(=O)(=O)N1Cc1ccc(-c2cccc(CO)c2)cc1 (stereo not given)	0	7	x	9	25*	3	2
c1ccc(CNc2nc(-c3ccccn3)nc3ccccc23)cc1	1	-15	-2	-4	-27	x	x
CCCCOc1ccccc1-c1ccccc1CN1[C@@H](C(C)C)COCCS1(=O)=O	0	3	5	22	8	x	x
COC(=O)[C@@]12CCCCN1[C@H](c1ccc(-c3cc(C(C)=O)cs3)cc1)[C@H]1C(=O)N(C)C(=O)[C@H]12	0	1	0	34	-2	x	x
Cc1nc2cc(NC(=O)c3ccc(Cl)cc3)ccc2n1C	0	0	4	-2	23*	1	0
O=C(Nc1ccc(Cl)c(C(F)(F)F)c1)c1ccncc1	0	0	-2	7	9	x	x
COC(=O)C1=C(C)N=C2SC(C)C(=O)N2C1c1ccc(C(=O)OC)cc1 (stereo not given)	0	3	-7	-4	13	x	x
CC(NC(=O)c1cccs1)C(S)c1ccccc1 (stereo not given)	0	15*	1	-7	34*	7	2
COc1ccc(NC(=O)COC(=O)c2ccc(-n3nc(C)cc3C)cc2)cc1OC	0	-7	0	2	-14	x	x
CC(=O)NC(CC(=O)OCc1ccc([N+](=O)[O-])cc1)c1ccccc1 (stereo not given)	0	-3	-2	5	2	x	x
CCOC(=O)c1ccc(NC(=S)NC(=O)c2cncc(Br)c2)cc1	0	-2	0	-4	75*	0	0
C=CCn1c(C)cc(C(=O)COC(=O)C2CC(=O)N(Cc3ccccc3)C2)c1C (stereo not given)	0	-2	3	-4	78*	0	0
Cc1ccc(C)c(-c2cc(C(=O)NCc3cccs3)c3ccccc3n2)c1	0	5	-1	24	20*	5	2
O=C(COC(=O)c1cc(-c2cccs2)nn1-c1ccccc1)Nc1ccc(Cl)c([N+](=O)[O-])c1	0	7	-1	41	21*	6	2
Cc1cc(Nc2ccccc2)n(-c2nc3ccccc3[nH]2)n1	0	5	3	24	21*	9	3
O=C1CSC(c2cccc(F)c2)N1c1c(F)cccc1F (stereo not given)	0	1	0	1	23*	0	0
O=C(Cc1ccc(S(=O)(=O)N2CCOCC2)s1)N1CCN(S(=O)(=O)c2cccc([N+](=O)[O-])c2)CC1	1	0	-1	37	3	x	x
CCN(CC)S(=O)(=O)c1cccc(NC(=O)C2SC(=Nc3ccc(C)cc3C)C(C(=O)NC(C)COC)=C2N)c1 (stereo not given)	0	7	3	24	20*	9	4
C#CC1(O)CCCC2C3CCC4CC(OC(C)=O)CCC4(C)C3C(=O)CC21C (stereo not given)	0	2	2	7	24*	2	0
O=C(COc1ccc(F)cc1)N1CCC(c2ccccc2)C1 (stereo not given)	0	0	-2	2	5	x	x
COc1ccc(-c2cn[nH]c2-c2ccc(OC)cc2O)cc1	0	-2	x	-71	10	x	x
CCOc1cc(S(=O)(=O)Nc2ccc(CC)cc2)ccc1Cl	1	6	13*	40	25*	4	1
Nc1ncc(-c2ccccc2)n1CC1CCCO1 (stereo not given)	0	-2	1	-14	-4	x	x
Nc1cc(=O)[nH]c(SCC(=O)Nc2ccc([N+](=O)[O-])cc2)n1	0	-5	-1	7	-2	x	x
SMILES	aDG glyco up	ADAM17 inh	NR3A LBD binder	FAS-TE inh	ADAM10 inh	ADAM10 confirm	ADAM17 ctr
Cc1ccc(NC(=S)N2CCN(c3ccccn3)CC2)cc1C	0	3	-2	0	21*	1	1
CC1CC(C)CN(C(=S)SCc2nc(N)nc(Nc3ccccc3)n2)C1 (stereo not given)	0	8	8	26	28*	4	1
Cc1ccc(NC(=O)CCN2C(=O)c3ccccc3S2(=O)=O)cc1F	0	-4	1	-4	-4	x	x
Cn1c(N=Nc2ccccc2)nc2ccccc21	2	8	-2	-11	22*	2	0
CCCN1CCN(C(=O)CS(=O)(=O)Cc2nc(-c3cccc(OC)c3)oc2C)CC1	0	-1	0	-5	2	x	x
Fc1ccccc1NC(=S)NNc1ncc(C(F)(F)F)cc1Cl	0	5	-6	-3	21*	2	1
S=c1[nH]cc(-c2ccccc2)n1-c1ccccc1	0	11*	1	-6	23*	-2	0
Cc1cc(C)cc(NC(=S)N2CCN(c3ncccn3)CC2)c1	0	1	0	-1	35*	2	0
CC1CCN(Cc2c(C(=O)N/N=C/c3ccccc3O)nnn2-c2nonc2N)CC1	0	-3	0	44	-8	x	x
COc1ccccc1CCC(=O)Nc1cccc(S(=O)(=O)N2CCCCCC2)c1	0	7	-4	21	23*	2	0
CCOC(=O)c1ccc(N2C(=O)c3n[nH]c(-c4ccco4)c3C2c2ccc([N+](=O)[O-])cc2)cc1 (stereo not given)	1	7	27*	27	23*	12	3
Cc1ccc(N(C(=O)c2csnn2)C(C(=O)NC2CCCC2)c2ccccn2)cc1 (stereo not given)	0	0	0	-2	-2	x	x
O=C(N/N=C/c1cccc(Oc2ccccc2)c1)c1ccncc1	1	-2	6	-1	-3	x	x
O=C(Nc1ccccc1N1CCCC1)c1ccccc1Cl	0	3	-1	-2	23*	0	0
